# Source: PubChem BioAssay
# Nrf2 ARE act = Nrf2 pathway activation. AREc32 ARE-luciferase reporter (MCF7-derived line), luminescence, 24 h. Potency, µM (highest dose often 46.1 µM), for inactives: at the highest dose activation, hits mostly activators. actives 0.31% (n = 410,000); also: potency is read from the fitted curve at half-maximal effect; % of control where 0% means no effect; nearly all actives have a fitted effect of over 65% in size
#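 For detection, Steady-Glo was added and plates sat 30 min at RT; before that, AREc32_Fluc cells grown overnight in OPTI-MEM/5% FBS had been treated with 23 nL compound for 24 hr at 37 deg C.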
# mIDH1 inhibitor = blocks human mutant IDH1 R132H enzyme. AID 602179. actives 0.093% (n = 390,000). Potency, µM (top dose mostly 76.6 µM), inactives show at the top dose activity change, negative = inhibition, usual class: inhibitors. O75874. IDH1-R132H enzyme, NADPH consumption, diaphorase/resazurin fluorescence; also: potency is read from the fitted curve at half-maximal effect; % is scaled to controls: 0 for no effect and ±100 for the full control effect; nearly all actives have a fitted effect of over 65% in size
#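 IDH1-R132H (0.5 ug/mL dispensed) in pH 7.5 Tris buffer was preincubated 30 min with compound, then given a substrate mix of 0.016 mM NADPH and 2 mM alpha-KG for 80 min at room temperature; remaining NADPH was read by diaphorase/resazurin fluorescence.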
# A549 tox-1 = kills or reduces viability of A549 cells in Nrf2 counter-screen; A549 ARE-Fluc cells, CellTiter-Fluor viability, 18-24 h; Potency, µM (series often up to 46 µM), inactives show at the top dose activity change, negative = cytotoxicity, usual class: inhibitors; actives 0.16% (n = 390,000); AID 504648; also: potency is read from the fitted curve at half-maximal effect; % is scaled to controls: 0 for no effect and ±100 for the full control effect
#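 Cytotoxicity counterscreen: CellTiter-Fluor fluorescence was measured in A549 ARE_Fluc cells after 18-24 h of compound exposure in a concentration series. The subsequent BugLite luminescent read reports ARE-luciferase activity.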
# Giardia kill = kills Giardia lamblia; Giardia lamblia trophozoite viability; activity change, % at 7.66 µM, hits read low; actives 0.15% (n = 340,000); AID 540267; in the data active = activity change below about -80%; inconclusive = between about -30% and that limit;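 also: parasites exposed to compound for two days anaerobically before the ATP read; % is scaled to controls: 0 for no effect and ±100 for the full control effect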
#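 Giardia lamblia trophozoites (100 cells/well) were incubated with compounds for 48 h at 37 deg C under anaerobic conditions. Viability was read as ATP content by one-step luminescence after 15-30 min at room temperature.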
# Anesthetic bind = binds horse apoferritin like a general anesthetic. P02791. apoferritin/1-aminoanthracene competitive binding, fluorescence. Potency, µM (highest dose often 77.5 µM), without a hit: at the highest dose activity change, negative = displacement, usual class: inhibitors. actives 0.074% (n = 350,000); also: potency is read from the fitted curve at half-maximal effect; % is scaled to controls: 0 for no effect and ±100 for the full control effect; nearly all actives have a fitted effect of over 20% in size
# Target sequence (P02791 2-175 limits assumed): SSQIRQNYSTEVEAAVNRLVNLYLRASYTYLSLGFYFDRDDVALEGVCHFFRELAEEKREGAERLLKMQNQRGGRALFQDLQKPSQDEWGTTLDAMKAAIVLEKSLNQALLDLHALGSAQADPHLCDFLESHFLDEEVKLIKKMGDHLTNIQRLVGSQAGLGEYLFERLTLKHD
#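 Read-out: endpoint 1-AMA fluorescence, excitation 380 nm and emission 535 nm, after compounds sit 10 min at room temperature with 10 uM horse-spleen apoferritin in 50% saturated 1-AMA/PBS. Values come from four-parameter Hill fits.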
# Nrf2 inh = inhibitors of Nrf2 signaling; A549 ARE-Fluc reporter, luciferase luminescence, 18-24 h; Potency, µM (top dose mostly 46 µM), for the others: at the highest dose activity change, negative = inhibition, hits mostly inhibitors; actives 2.1% (n = 360,000); AID 504444; also: potency is read from the fitted curve at half-maximal effect; % is scaled to controls: 0 for no effect and ±100 for the full control effect; nearly all actives have a fitted effect of over 60% in size
#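 A549 ARE_Fluc cells (5000/well, 5% FBS OPTI-MEM) pre-incubated 2 h, then treated with compounds 18-24 h at 37C/5% CO2 in concentration-response. CellTiter-Fluor viability read first; BugLite luciferase luminescence after 15 min at room temperature gives Nrf2 activity.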
# FLuc counter 3 = blocks purified firefly luciferase in Nrf2 counterscreen | actives 4% (n = 1,400) | shares compounds with Nrf2 inh | Potency, µM (doses to about 57.5 µM), inactives show at the top dose activity change, negative = inhibition, usual class: inhibitors | purified firefly luciferase, luminescence inhibition; also: potency is read from the fitted curve at half-maximal effect; % is scaled to controls: 0 for no effect and ±100 for the full control effect; nearly all actives have a fitted effect of over 65% in size
# Target sequence (P08659 whole entry, looked up): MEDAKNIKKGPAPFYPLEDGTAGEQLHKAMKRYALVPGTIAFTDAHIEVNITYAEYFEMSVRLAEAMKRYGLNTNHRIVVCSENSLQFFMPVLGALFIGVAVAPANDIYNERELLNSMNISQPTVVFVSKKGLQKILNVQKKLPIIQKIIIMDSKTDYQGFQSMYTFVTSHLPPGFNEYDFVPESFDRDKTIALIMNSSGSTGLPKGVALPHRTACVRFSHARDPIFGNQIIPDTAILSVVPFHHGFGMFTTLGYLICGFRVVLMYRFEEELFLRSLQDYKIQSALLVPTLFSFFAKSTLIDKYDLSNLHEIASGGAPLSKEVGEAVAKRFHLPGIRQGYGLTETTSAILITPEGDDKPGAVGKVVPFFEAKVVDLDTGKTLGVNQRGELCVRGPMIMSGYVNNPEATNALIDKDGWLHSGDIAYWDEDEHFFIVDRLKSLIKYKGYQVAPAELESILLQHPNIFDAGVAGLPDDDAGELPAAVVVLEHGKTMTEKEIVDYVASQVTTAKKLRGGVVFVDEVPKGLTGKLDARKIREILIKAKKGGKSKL
# A549 tox-2 = A549 cytotoxicity, Nrf2 inhibitor counterscreen; A549 ARE-Fluc cells, cytotoxicity counterscreen; actives 2% (n = 1,400); Potency, µM (titrated, usually from 46.1 µM), for inactives: top-dose activity change, negative = cytotoxicity, usual class: inhibitors; shares compounds with Nrf2 inh;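 also: potency is read from the fitted curve at half-maximal effect; cells exposed to compounds for 18 to 24 hours; % is scaled to controls: 0 for no effect and ±100 for the full control effect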
# Nrf2 ARE inh = reduces Nrf2 ARE reporter signal in A549 cells | shares compounds with Nrf2 inh | A549 ARE-firefly luciferase reporter, luminescence | Potency, µM (series often up to 46.1 µM), without a hit: top-dose activity change, negative = inhibition, hits mostly inhibitors | actives 74% (n = 1,400) | AID 720524; also: potency is read from the fitted curve at half-maximal effect; % is scaled to controls: 0 for no effect and ±100 for the full control effect; nearly all actives have a fitted effect of over 65% in size
# The depositor's hits bear a star; ? = inconclusive; . = not tested or not shown; [ ] = dose if it differs, or a comment. Only some compounds are listed: those with a hit (about 2.3% of all), similar ones and a draw of the others. Unless noted, calls follow the shape of the dose curve; as a rule, active = well fitted curve in the direction sought with a large enough effect; inconclusive = small, poorly fitted or top-dose-only effect, or another doubt; inactive = no such curve, though single readings can be large; an effect the other way counts as inactive or inconclusive.
SMILES,Nrf2 ARE act,mIDH1 inhibitor,A549 tox-1,Giardia kill,Anesthetic bind,Nrf2 inh,FLuc counter 3,A549 tox-2,Nrf2 ARE inh
Cc1ccc(S(=O)(=O)N2C[C@@H]3CCCC[C@@H]3[C@@H](C)[C@H]2c2cn(Cc3ccccc3)c3ncccc23)cc1,0%,-8%[38.3 µM],-11%,5,.,5.2µM*,3%,-13%,5.2µM*
Cc1cc(C)c(NC(=O)CSc2ncc3c(n2)-c2cc(Cl)ccc2N(C)S3(=O)=O)c(C)c1,-1%,-12%,-18%,.,0%,4.6µM*,3%,-19%,30%
COc1cc(NCCCC(C)N)c2ncccc2c1 (stereo unspecified),-4%,26%,?,-12,?,5.8µM*,-4%,-23%,?
CC1=C(c2ccc(C)c(C)c2)S(=O)(=O)N(Cc2ccc(C(=O)Nc3cc(F)ccc3F)cc2)C1=O,-1%,.,1%,.,-6%,?,.,.,.
CN1CCc2c(OCC(=O)N3CCCc4ccccc43)cccc2C1=O,3%,-3%,?,-27,-12%,9.2µM*,3%,1%,?
Cc1cc(Nc2ccccc2C(=O)O)n(-c2ccc([N+](=O)[O-])cc2)n1,0%,11%,?,7,-3%,6.5µM*,-14%,-5%,?
CCCC(=O)Nc1nc(-c2ccc3c(c2)CCN3S(C)(=O)=O)cs1,6%,1%,-13%,3,-20%,8.2µM*,?,-15%,?
Nc1c(N2CCOCC2)cc(Cl)c2nonc12,0%,12%,-16%,2,-23%,7%,.,.,.
CC1CCCC(C)N1C(=O)COc1cccc(Oc2ccccc2)c1 (stereo unspecified),-1%,1%,1%,3,.,-7%,.,.,.
NC(=O)c1ccc(NC(=O)COC(=O)c2cc([N+](=O)[O-])ccc2N2CCOCC2)cc1,0%,5%,-18%,16,.,-15%,.,.,.
CC(=NNC(=S)N1CCCCC1)c1cccc(C)n1,?,4%,?,-18,.,?,.,.,.
COc1ccc(C2C3=C(CC(C)(C)CC3=O)Oc3ncn(Cc4ccco4)c(=N)c32)cc1 (stereo unspecified),9%,-1%,?,3,?,9.2µM*,3%,-9%,9%
CCN(CC)S(=O)(=O)c1cc(NC(=O)C(=O)c2c(-c3ccccc3)cc3ccccn23)ccc1C,2%,2%,.,-3,-22%,5.2µM*,2%,-11%,?
CN(C)c1ccc(C(=O)Nc2cccc(S(=O)(=O)N3CCCC3)c2)cc1,-1%,-1%,-9%,-9,.,-25%,.,.,.
COc1cccc(C2=CC(c3ccccc3O)NC(C)(C)N2)c1 (stereo unspecified),.,.,1%,-8,.,2%,.,.,.
COC(=O)CN1C(=O)CSc2ccc(S(=O)(=O)Nc3ccccc3)cc21,0%,47%,-1%,.,-15%,-21%,.,.,.
CC(=O)c1sc(NC(=O)C=C(C)C)nc1C,3%,5%,.,5,2%,?,.,.,.
Cc1cc(F)ccc1S(=O)(=O)Nc1ccccc1C(=O)Nc1ccccc1-c1nc2ccccc2[nH]1,-2%,-3%,23µM*,-9,-3%,4.1µM*,2%,?,16µM*
CCC[C@H]1NC(=O)[C@H](C)N(C)C(=O)C(C)(C)C(=O)C(C)NC(=O)[C@H](Cc2ccc(OC)cc2)N(C)C(=O)[C@H](C(C)C)N(C)C(=O)CNC(=O)[C@H](CC(C)C)N(C)C(=O)CNC(=O)[C@H]([C@@H](C)CC)OC(=O)[C@H]1C (stereo partly specified),-2%,-7%,1.5µM*,?,.,1µM*,3%,?,1.8µM*
COc1ccc(C(O)c2nc3ccccc3n2C)cc1OC (stereo unspecified),0%,11%,-5%[1.84 µM],-4,-14%,3.7µM*,0%,1%,?
CC(C)Nc1nc2c(S(=O)(=O)c3cccc(Cl)c3)nnn2c2ccsc12,0%,1%,14%,.,-2%,29%,.,.,.
Cn1cc(S(=O)(=O)N2CCCCC2)cc1C(=O)Nc1cccc(C#N)c1,-1%,3%,-3%,.,48%,.,.,.,.
Cc1nn(C)c(C)c1CN(Cc1nc(CCC(C)C)no1)C(C)C,0%,-3%,-9%,-3,-11%,1.3µM*,-2%,-2%,?
COc1cccc(CNC(=O)CSc2ccc(-c3sc(-c4ccccc4)nc3C)nn2)c1,0%,-19%,-20%,.,-10%,?,.,.,.
C1=C2C[N+]3(CCCC3)CC2Cc2ccc3ccccc3c21 (stereo unspecified),-2%,3%,-17%,0,-17%,2.1µM*,-1%,-13%,7.3µM*
SMILES,Nrf2 ARE act,mIDH1 inhibitor,A549 tox-1,Giardia kill,Anesthetic bind,Nrf2 inh,FLuc counter 3,A549 tox-2,Nrf2 ARE inh
CCOc1ccc(-n2c(-c3ccccc3)c[n+]3c2CCCCC3)cc1,0%,30%,-18%,-8,-9%,2.1µM*,0%,-14%,5.8µM*
COc1ccc(NC(=O)C2CCCN(S(=O)(=O)c3ccc4c(c3)CC(C)N4C(C)=O)C2)cc1 (stereo unspecified),0%,1%,-2%,-1,-20%,?,.,.,.
CC(CC(=O)N1CCN(c2cccc(Cl)c2)CC1)S(=O)(=O)c1ccc2c(c1)NC(=O)CO2 (stereo unspecified),0%,-12%,?,-15,-5%,6.5µM*,-1%,-19%,23µM*
Cc1ccccc1C(=O)NC(=S)Nc1ccc(S(=O)(=O)N2CCN(C)CC2)cc1,0%,2%,15%,3,0%,.,.,.,.
CCc1ccc(OCC(=O)Nc2cc(-c3nc4cc(C)ccc4o3)ccc2C)cc1,1%,-10%,0%,.,-5%,?,.,.,.
COc1ccc(CN(C)c2ccc(S(=O)(=O)N3CCN(C)CC3)cc2[N+](=O)[O-])cc1OC,-1%,2%,-3%,0,.,1.3µM*,-28%,2%,?
O=C(N/N=C/c1sc(N2CCOCC2)nc1-c1ccccc1)c1cccc(S(=O)(=O)N2CCCC2)c1,3%,1%,?,2,12%,2.6µM*,2%,-17%,23µM*
O=C(CCCc1nc(-c2ccccc2Cl)no1)NC1CCCC1,0%,8%,-5%,-7,6%,1.2µM*,?,0%,4.6µM*
CCCN(CCC)C1=CC(=[N+]2CCCC2)CC(C)(C)C1,2%,-1%,-17%,3,-6%,2.1µM*,0%,-10%,4.6µM*
COc1ccc2[nH]c3c(C)c4ccncc4c(C)c3c2c1,-3%,-21%,?,-26,1%,8.2µM*,-26%,?,2.6µM*
